Data: ChEMBL document CHEMBL4513146, “CO-ADD screening of Karazin Kharkiv National University (Ukraine) compounds”
Measured potencies and affinities stand elsewhere.

Key:
Staphylococcus aureus = conditions: Concentration 32 ug.mL-1;; ASSAY_TEST Inhibition of Bacterial Growth; detection method Absorption (OD600); MEDIA CAMHB; plate type 384well; NBS; CORNING #3640; time 18 hr
Escherichia coli = conditions: Concentration 32 ug.mL-1;; ASSAY_TEST Inhibition of Bacterial Growth; detection method Absorption (OD600); MEDIA CAMHB; plate type 384well; NBS; CORNING #3640; time 18 hr

SMILES: Cc1cccc(NC(=O)Cn2c(=O)c3nnc(C(C)C)n3c3ccccc32)c1
- Inhibition (Staphylococcus aureus): 1.06%
- Inhibition (Escherichia coli): -8.16%

SMILES: Cn1c(=O)c2ccc(C(=O)NC3CCCC3)cc2n2c(SCC(=O)Nc3cc(F)ccc3F)nnc12
- Inhibition (Staphylococcus aureus): 8.34%
- Inhibition (Escherichia coli): -3.62%

SMILES: COc1ccc(NC(=O)c2ccc3nn(CC(=O)Nc4ccc(C)c(F)c4)c(=O)n3c2)cc1
- Inhibition (Staphylococcus aureus): 8.14%
- Inhibition (Escherichia coli): -7.69%

SMILES: CCc1ccccc1Sc1nccn2c(=O)n(CC(=O)NCc3ccc(OC)cc3)nc12
- Inhibition (Staphylococcus aureus): -5.48%
- Inhibition (Escherichia coli): -1.47%

SMILES: O=C(CCc1nnc2c3cc(-c4ccc(F)cc4)nn3ccn12)N1CCC(Cc2ccccc2)CC1
- Inhibition (Staphylococcus aureus): 6.97%
- Inhibition (Escherichia coli): -0.02%

SMILES: CCc1ccccc1NC(=O)Cn1nc2n(C)c(=O)c3c(c(-c4ccccc4)cn3C)n2c1=O
- Inhibition (Staphylococcus aureus): 6.44%
- Inhibition (Escherichia coli): -11.71%

SMILES: COC(=O)c1ccc(CN(c2ccc(F)cc2)S(=O)(=O)c2cccn3c(C)nnc23)o1
- Inhibition (Staphylococcus aureus): 11.5%
- Inhibition (Escherichia coli): -1.28%

SMILES: O=C(Cn1nc2c(Oc3ccccc3)nccn2c1=O)Nc1ccc(F)cc1F
- Inhibition (Staphylococcus aureus): 6.01%
- Inhibition (Escherichia coli): -8.04%

SMILES: COc1ccc(-c2cc3c4nnc(SCC(=O)Nc5cccc(C)c5C)n4ccn3n2)cc1
- Inhibition (Staphylococcus aureus): -11.43%
- Inhibition (Escherichia coli): -10.61%

SMILES: CCOc1ccccc1NC(=O)Cn1c(=O)c2nnc(C(C)C)n2c2ccccc21
- Inhibition (Staphylococcus aureus): 15.38%
- Inhibition (Escherichia coli): 5%

SMILES: O=C(CSc1nnc2c3cc(-c4ccccc4)nn3ccn12)NCc1ccccc1Cl
- Inhibition (Staphylococcus aureus): -4.46%
- Inhibition (Escherichia coli): -7.31%

SMILES: CCOC(=O)c1ccccc1NC(=O)Cn1nc2c3sc(N4CCCC4)nc3ncn2c1=O
- Inhibition (Staphylococcus aureus): 11.36%
- Inhibition (Escherichia coli): -3.52%

SMILES: O=C(Cn1nc2c(Oc3ccccc3)nccn2c1=O)Nc1ccc2c(c1)OCCO2
- Inhibition (Staphylococcus aureus): 7.17%
- Inhibition (Escherichia coli): 2.24%

SMILES: CCOc1ccc(-n2ccn3c(SCC(=O)c4ccc(OC)c(OC)c4)nnc3c2=O)cc1
- Inhibition (Staphylococcus aureus): 21.02%
- Inhibition (Escherichia coli): 1.32%

SMILES: O=C(CSc1nnc2c(=O)n(-c3ccccc3)ccn12)Nc1ccc2c(c1)OCCO2
- Inhibition (Staphylococcus aureus): 8.84%
- Inhibition (Escherichia coli): -1.03%

SMILES: COc1ccccc1CNC(=O)Cn1nc2c(N3CCC(C)CC3)nccn2c1=O
- Inhibition (Staphylococcus aureus): 13.11%
- Inhibition (Escherichia coli): -0.77%

SMILES: Cc1ccc(NC(=O)CSc2nnc3ccc(C(=O)Nc4cccc(F)c4)cn23)c(C)c1
- Inhibition (Staphylococcus aureus): 12.19%
- Inhibition (Escherichia coli): -1.6%

SMILES: CC(C)c1nnc2c(SCC(=O)Nc3ccc4c(c3)OCO4)nc3ccccc3n12
- Inhibition (Staphylococcus aureus): -0.91%
- Inhibition (Escherichia coli): -6.38%

SMILES: CCOc1ccc(NC(=O)Cn2nc3ccc(-c4ccccc4)nn3c2=O)cc1
- Inhibition (Staphylococcus aureus): 5.36%
- Inhibition (Escherichia coli): -5.9%

SMILES: Cc1ccc(NC(=O)Cn2nc3ccc(C(=O)NCc4ccccc4)cn3c2=O)c(Br)c1
- Inhibition (Staphylococcus aureus): -7.88%
- Inhibition (Escherichia coli): -9.76%

SMILES: CC(C)c1nnc2c(=O)n(CC(=O)Nc3ccccc3)c3ccccc3n12
- Inhibition (Staphylococcus aureus): 12.53%
- Inhibition (Escherichia coli): 4.36%

SMILES: CC(C)CCNC(=O)CSc1nnc2c(=O)n(-c3ccc(F)cc3)ccn12
- Inhibition (Staphylococcus aureus): 8.18%
- Inhibition (Escherichia coli): -2.32%

SMILES: Cc1cccc(N(CC(=O)OC(C)(C)C)S(=O)(=O)c2cccn3c(C)nnc23)c1
- Inhibition (Staphylococcus aureus): 5.88%
- Inhibition (Escherichia coli): -7.68%

SMILES: Cc1ccc(Cl)cc1NC(=O)Cn1c(=O)c2nnc(C(C)C)n2c2ccccc21
- Inhibition (Staphylococcus aureus): 2.92%
- Inhibition (Escherichia coli): -2.02%

SMILES: Cc1ccc(Sc2nccn3c(=O)n(CC(=O)N4CCN(c5ccccc5)CC4)nc23)c(C)c1
- Inhibition (Staphylococcus aureus): -10.57%
- Inhibition (Escherichia coli): -12.78%

SMILES: Cc1cc2nn(CC(=O)NC(C)C)c(=O)n2c(-c2ccc(C(F)(F)F)cc2)n1
- Inhibition (Staphylococcus aureus): -8.3%
- Inhibition (Escherichia coli): 1.53%

SMILES: CSc1ccc(CNC(=O)CCc2nnc3c(N4CCCCC4)nc4ccccc4n23)cc1
- Inhibition (Staphylococcus aureus): 14.53%
- Inhibition (Escherichia coli): 2%

SMILES: Cc1cccc(N(Cc2ccccc2F)S(=O)(=O)c2ccc3nncn3c2)c1
- Inhibition (Staphylococcus aureus): -3.86%
- Inhibition (Escherichia coli): -5.15%

SMILES: O=S(=O)(c1ccc2nncn2c1)N(Cc1ccccc1F)c1ccc2c(c1)OCO2
- Inhibition (Staphylococcus aureus): 12.13%
- Inhibition (Escherichia coli): -4.11%

SMILES: Cc1ccc(CN(c2ccccc2)S(=O)(=O)c2ccc3nncn3c2)cc1
- Inhibition (Staphylococcus aureus): 12.66%
- Inhibition (Escherichia coli): -4.44%

SMILES: Cc1[nH]c2ccccc2c1C(=O)CSc1nnc2c(=O)n(-c3ccc(Br)cc3)ccn12
- Inhibition (Staphylococcus aureus): -0.76%
- Inhibition (Escherichia coli): -11.28%

SMILES: Cc1nnc2c(S(=O)(=O)N(Cc3cc(F)cc(F)c3)c3cccc(F)c3)cccn12
- Inhibition (Staphylococcus aureus): 8.19%
- Inhibition (Escherichia coli): -6.31%

SMILES: CSc1ccc(CNC(=O)Cn2nc3c(Oc4cccc(C)c4C)nccn3c2=O)cc1
- Inhibition (Staphylococcus aureus): 11.62%
- Inhibition (Escherichia coli): 2.94%

SMILES: COc1cccc(CNC(=O)CSc2nnc3c(=O)n(-c4ccc(F)cc4)ccn23)c1OC
- Inhibition (Staphylococcus aureus): 19.94%
- Inhibition (Escherichia coli): 2.01%

SMILES: Cc1cccc(Oc2nccn3c(=O)n(CC(=O)NCCCc4ccccc4)nc23)c1C
- Inhibition (Staphylococcus aureus): 9.48%
- Inhibition (Escherichia coli): -1.44%

SMILES: CCOc1ccc(NC(=O)Cn2nc3c4cc(-c5ccc(Cl)cc5)nn4ccn3c2=O)cc1
- Inhibition (Staphylococcus aureus): 0.29%
- Inhibition (Escherichia coli): -4.33%
